# In PubChem BioAssay AID2778 (National Center for Advancing Translational Sciences (NCATS), 2010):
# Records with an inconclusive call do not appear. Unmarked numbers belong to inactive results. Calls of active or inactive are those of the source. Calls follow the shape of the dose curve; as a rule, active = well fitted inhibition curve with a large enough effect; inconclusive = small, poorly fitted or top-dose-only effect, or effect the other way; inactive = flat fitted curve, though single readings scatter. Positions of bridges follow the written chain, without caps; N, C: chain ends. Non-standard residues stand in square brackets, D forms with d. Residues, ends and D or L forms follow the SMILES beside them. ξ: configuration not given here. *: point of attachment. ξDab(CH2SO3H) = NC(CCNCS(=O)(=O)O)C(=O)O; Heptanoyl(6-Me) = CC(C)CCCCC(=O)*; Dab = NCC[CH](N)C(=O)O
# Biological target: Menin (Homo sapiens) (UniProt O00255)
# Sequence (O00255 whole entry, looked up): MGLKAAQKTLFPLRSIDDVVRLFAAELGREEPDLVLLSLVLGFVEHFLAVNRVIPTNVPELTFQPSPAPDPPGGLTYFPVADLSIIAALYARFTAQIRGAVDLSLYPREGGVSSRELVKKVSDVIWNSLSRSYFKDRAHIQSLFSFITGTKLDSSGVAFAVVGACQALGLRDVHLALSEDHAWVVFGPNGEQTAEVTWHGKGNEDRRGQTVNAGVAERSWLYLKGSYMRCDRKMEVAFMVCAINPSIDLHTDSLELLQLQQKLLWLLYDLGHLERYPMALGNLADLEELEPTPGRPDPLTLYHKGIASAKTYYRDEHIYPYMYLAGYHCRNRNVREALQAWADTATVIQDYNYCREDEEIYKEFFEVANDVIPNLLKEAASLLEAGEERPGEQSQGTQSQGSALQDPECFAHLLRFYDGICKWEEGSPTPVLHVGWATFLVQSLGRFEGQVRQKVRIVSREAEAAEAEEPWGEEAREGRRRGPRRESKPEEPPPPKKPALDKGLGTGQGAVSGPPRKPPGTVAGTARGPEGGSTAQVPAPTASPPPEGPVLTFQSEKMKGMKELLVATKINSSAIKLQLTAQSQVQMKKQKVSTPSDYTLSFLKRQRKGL
# Test: Confirmation of Inhibitors Targeting the Menin-MLL Interaction in MLL Related Leukemias: Confirmation in an HTRF (commercial TR-FRET) Assay using His-tagged menin and biotin-labeled MLL peptide
# Settings: His-menin / biotin-MLL peptide binding; series mostly up to 126 µM; activity change, negative = inhibition: at the top concentration
# Text: qHTS Assay for Inhibitors Targeting the Menin-MLL Interaction in MLL Related Leukemias
# NIH Chemical Genomics Center [NCGC]
# NIH Molecular Libraries Probe Centers Network [MLPCN]
# Assay Submitter (PI): Jolanta Grembecka, Tomasz Cierpicki, University of Virginia
# Translocations of the MLL (Mixed Lineage Leukemia) gene are frequently found in human leukemias affecting both children and adults. Fusion of MLL to one of more than 60 genes results in generation of oncogenic proteins upregulating Hox genes, which are vital to blood cell development. Patients harboring fusion of the MLL gene suffer from aggressive leukemias and respond poorly to available therapies. All of the oncogenic fusion proteins have a preserved N-terminal fragment of MLL that has been identified to interact with menin. It has been recently discovered that association with menin is critical to the leukemogenic activity of the MLL fusion oncoproteins. Selective targeting of the menin-MLL interaction could provide an attractive therapeutic approach to develop novel drugs for MLL-related leukemias. Small molecules blocking the menin-MLL interaction should reverse the oncogenic potential of MLL fusion proteins.
# We have developed and optimized a fluorescence polarization-based assay for the identification of Menin-MLL inhibitors. The assay was run employing two different MLL-derived peptides. The present assay uses a 12 amino acid peptide labeled with fluorescein at its N-terminus. This peptide consists of the menin high affinity binding motif from MLL and is potently bound by menin. Another peptide with a mutated sequence, labeled with Texas Red, was used in parallel as a less stringent screen for inhibitors.
# The present assay uses an alternate technology to confirm hits from the primary screen - homogeneous time resolved fluorescence (HTRF).
# The Menin protein, the MLL-wild type (w.t.) derived peptide (N-terminal 12 amino acids), the MLL-derived peptide labeled with Texas Red and the MLL-w.t. peptide labeled with Fluorescein were kindly supplied by laboratory of Dr. Jolanta Grembecka, University of Virginia. All protein and peptide solutions were stored in single use aliquots at -80C. The Eu3+ Cyrptate-conjugated mouse monoclonal antibody anti-6 Histidine (Eu3+-AB) and the Streptavidin-XL665 conjugate (XL665) were purchased from Cisbio International (Bedford, MA). All antibody and XL665 conjugate solution stocks were stored in single use aliquots at -20C. The Buffer components for all assays were purchased from Sigma-Aldrich (St. Louis, MO) and Invitrogen (Carlsbad, CA).
# 1. HTRF reaction buffer: 50 mM Tris-HCl pH 7.5, 50 mM NaCl, 1mM DTT.
# Before use, 0.05% BSA is added.
# 2. His6-Menin protein, MLL-w.t. labeled with biotin.
# Stored in singe use aliquots at -80C.
# 3. MLL-w.t. unlabeled peptide as positive control: 10 uM final in HTRF buffer.
# 1. Prepare His6-Menin at 200 nM, MLL-w.t.-biotin at 80 nM in HTRF buffer.
# 2. Prepare His6-Menin at 200 nM, MLL-w.t.-biotin at 80 nM and 10 uM MLL-w.t. unlabeled mixture in HTRF buffer.
# 3. Dispense 10 ul per well of reagent in step 1 in columns 2, 4-24 in a black 384 well plate, dispense 10 ul per well of reagents from steps 2 in column 1. Incubate plate at ambient for 15 minutes.
# 4. Transfer 1 uL per well of compound to plate and incubate at ambient for 1 hr.
# 5. Dispense 10uL of the donor (6His-Cryptate, 3.5 nM final conc.) and acceptor (SA_XL, 10nM final conc.) complex in the HTRF buffer with 0.01% BSA. Incubate for 1h.
# % is scaled to controls: 0 for no effect and ±100 for the full control effect; potency is read from the fitted curve at half-maximal effect.
SMILES,"activity change, negative = inhibition",Potency
Cc1ccc(NS(=O)(=O)c2csc(C(N)=O)c2)cc1C,3.15% [at 383 µM],–
CCOc1ccccc1N(CC(=O)Nc1ccccc1C(=O)N1CCCC1)S(C)(=O)=O,-3.97%,–
O=C(NC(=S)N1CCCc2ccccc21)c1ccc([N+](=O)[O-])cc1,7.79%,–
CC(c1ccccc1)c1nnc(NC(=O)Nc2ccccc2F)s1 (stereo not given),-6.18% [at 383 µM],–
O=C(c1cc2c(=O)n3ccccc3nc2s1)N1CCOCC1,-10.9% [at 383 µM],–
Cn1c(=O)n(C)c2cc3[nH]cnc3cc21,5.86%,–
O=C(CCN1CCN(c2ccc([N+](=O)[O-])cc2)CC1)c1ccc(Cl)cc1,-5.98% [at 383 µM],–
Cc1ccc(-c2cc(C(=O)Nc3cc(C)ccc3O)no2)cc1,-8.8%,–
O=C(CS)Nc1ccc2ccccc2c1,-22.4%,–
O=[N+]([O-])CC(c1ccccc1)P(=O)(c1ccccc1)c1ccccc1 (stereo not given),0.121%,–
C=C(C)CNC(=S)Nc1cccc2cnccc12,6.82%,–
c1ccc2c(c1)nc(N1CCOCC1)c1c3ccccc3[nH]c21,-9.36% [at 383 µM],–
N=C1c2ccccc2CN1c1ccc(N2CCOCC2)c(S(=O)(=O)Nc2ccc(Cl)cc2)c1,–,79.4 µM (active)
O=C1Cc2ccccc2Sc2c(OCCN3CCCCC3)cccc21,-10.9%,–
CCCC(=O)Nc1cccc(NC(=O)c2ccc([N+](=O)[O-])cc2Cl)c1,-0.708% [at 383 µM],–
O=C(CSc1nc(O)cc(=O)n1-c1ccccc1)c1ccc(Br)cc1,-24.8%,–
COC(CSc1nc(N)c2c3c(sc2n1)CN(C)CC3)OC,5.19%,–
CCOC(=O)c1cnc2ccc(OC)cc2c1Nc1ccc(N2CCN(C)CC2)cc1,-21.7% [at 383 µM],–
COc1cc(NC(=O)c2cccnc2)c(OC)cc1NC(=O)c1ccc(Br)cc1,-9.27%,–
COc1ccc(NC(=O)NC2(C(=O)N3CCOCC3)CCCCC2)cc1,-4.37%,–

SMILES,"activity change, negative = inhibition",Potency
Oc1ccc2ccccc2c1N=Nc1nccs1,12.6%,–
COc1ccc(CN2CCC(Cc3ccccc3)CC2)c(C)c1C,7.64%,–
COc1ccccc1NS(=O)(=O)c1cc(N2Cc3ccccc3C2=N)ccc1N1CCOCC1,–,89.1 µM (active)
CCn1cnc2c1c(=O)n(CC(=O)O)c(=O)n2Cc1ccccc1,-1.56% [at 383 µM],–
CCN1C(=O)[C@@H]2C(C(=O)c3cnccn3)=NN[C@@H]2C1=O,6.13%,–
CCNc1ccccc1CP(=O)(c1ccccc1)c1ccccc1O (stereo not given),–,89.1 µM (active)
CSC[C@@H]1NC(=S)N(c2ccc(C)cc2)C1=O,-2.46%,–
COc1ccc(C)cc1N(C(=O)c1snc(C(N)=O)c1N)C(C(=O)NC1CCCC1)c1ccc(F)cc1 (stereo not given),-1.82% [at 383 µM],–
CCCCCC1CCC(C(=O)NCCN2CCOCC2)CC1 (stereo not given),10.1%,–
CN1CCS/C1=C/C=C1/SC(=S)N(Cc2ccccc2)C1=O,-22.5%,–
O=C(NC(=S)Nc1ccccc1)c1cc(-c2ccccc2)nc2ccccc12,-1.55% [at 383 µM],–
NC(=O)[C@@H]1CCCNc2c(I)cc([N+](=O)[O-])cc2C(=O)N[C@@H](CCCN=C(N)N)C(=O)N[C@@H](CCCN=C(N)N)C(=O)N1,-15.7% [at 383 µM],–
CCC(=O)NC(=S)Nc1ccc(-c2nc3ccc(C)cc3s2)cc1,-21.6%,–
CC(C)Sc1nc(N2CCOCC2)c2c3c(sc2n1)COC(C)(C)C3,–,316 µM (active)
CCC(C)C1NC(=O)C(CCNCS(=O)(=O)O)NC(=O)C(NC(=O)C(CCNCS(=O)(=O)O)NC(=O)C(NC(=O)C(CCNCS(=O)(=O)O)NC(=O)CCCCC(C)C)C(C)O)CCNC(=O)C(C(C)O)NC(=O)C(CCNCS(=O)(=O)O)NC(=O)C(CCNCS(=O)(=O)O)NC(=O)C(C(C)CC)NC1=O (stereo not given) ({Heptanoyl(6-Me)}-[ξDab(CH2SO3H)]T[ξDab(CH2SO3H)][Dab][ξDab(CH2SO3H)]II[ξDab(CH2SO3H)][ξDab(CH2SO3H)]T; lactam 4-C; configuration not given here),2.48%,–
CC(=O)O[C@H]1CSC[C@H]1NC(=O)c1ccccc1,5.21%,–
CN(C)CCCNCC(=O)c1c(-c2ccccc2)n(C)c2ccccc12,3.68%,–
O=C(NCC1CCCO1)c1ccc(OC2CCN(C(=O)C3CC3)CC2)cc1 (stereo not given),2.92%,–
COc1cc(SC)ccc1C(=O)Nc1cccc(C2OCCCO2)c1,-11.9% [at 383 µM],–
Cc1ccc(F)c(C2C3C=CCC(C)C3C(=O)N2Cc2ccccc2)c1 (stereo not given),-0.648%,–
